In PubChem BioAssay (NCATS):
Inconclusive results are not listed. Active and inactive are the calls of the source. Calls follow the shape of the dose curve; as a rule, active = well fitted curve in the direction sought with a large enough effect; inconclusive = small, poorly fitted or top-dose-only effect, or another doubt; inactive = no such curve, though single readings can be large; an effect the other way counts as inactive or inconclusive.

Columns and labels:
CRL-7250 = normal cell line; test: Cytotoxic Profiling of Annotated Libraries Using Quantitative High-Throughput Screening (AID 1296008); conditions: Five cell lines viability, CellTiter-Glo ATP luminescence, 48-72 h; max response: active compounds read low; also: nearly all actives have a fitted effect of over 60% in size; as to max response: % is scaled to controls: 0 for no effect and ±100 for the full control effect
How it was run: (§1)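 Cytotoxicity was measured as CellTiter-Glo ATP luminescence, read after 10 min at room temperature. Compound treatment of the cells lasted 48 or 72 hr at 37 degrees Celsius in a qHTS format.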

HEK293 = test: as above; conditions: Five cell lines viability, CellTiter-Glo ATP luminescence, 48-72 h; max response: active compounds read low
How it was run: as §1

HaCat [1] = test: as above; conditions: Five cell lines viability, CellTiter-Glo ATP luminescence, 48-72 h; max response: active compounds read low
How it was run: as §1

KB-3-1 = test: as above; conditions: Five cell lines viability, CellTiter-Glo ATP luminescence, 48-72 h; max response: active compounds read low
How it was run: as §1

NIH3T3 = test: as above; conditions: Five cell lines viability, CellTiter-Glo ATP luminescence, 48-72 h; max response: active compounds read low
How it was run: as §1

HEK293T [2] = test: qHTS assay to identify novel small-molecules to repurpose for Merkel cell carcinoma treatment (AID 1296009); conditions: MCC and control cell lines, CellTiter-Glo viability, 72 h; at 44.8 µM (top of the series) unless noted; also: nearly all actives have a fitted effect of over 60% in size
How it was run: (§2)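 After compound transfer in DMSO, plates were kept 72 hr at 37 degree celsius. Luminescent ATP signal from CellTiter-Glo served as viability measure, normalized against DMSO and no-cell controls.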

C33A = test: Primary qHTS to identify gynecologic anti-cancer compounds using libraries of approved drugs and bioactive compounds (AID 1345084); conditions: Gynecologic cancer cell panel viability, ATPlite luminescence, 48 h; series mostly up to 57.5 µM; also: % is scaled to controls: 0 for no effect and ±100 for the full control effect; nearly all actives have a fitted effect of over 55% in size
How it was run: (§3)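 Five-concentration response, 48 h; readout is ATP-driven luciferase luminescence.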

CAOV3 = test: as above; conditions: Gynecologic cancer cell panel viability, ATPlite luminescence, 48 h; series mostly up to 57.5 µM
How it was run: as §3

CASKI = test: as above; conditions: Gynecologic cancer cell panel viability, ATPlite luminescence, 48 h; series mostly up to 57.5 µM
How it was run: as §3

Es-2 = test: as above; conditions: Gynecologic cancer cell panel viability, ATPlite luminescence, 48 h; series mostly up to 57.5 µM
How it was run: as §3

HeLa = test: as above; conditions: Gynecologic cancer cell panel viability, ATPlite luminescence, 48 h; series mostly up to 57.5 µM
How it was run: as §3

Hek293T [3] = test: as above; conditions: Gynecologic cancer cell panel viability, ATPlite luminescence, 48 h, control line for the selectivity index; series mostly up to 57.5 µM
How it was run: as §3

JEG-3 = test: as above; conditions: Gynecologic cancer cell panel viability, ATPlite luminescence, 48 h; series mostly up to 57.5 µM
How it was run: as §3

HACAT [4] = test: qHTS assay to identify novel small-molecules to repurpose for Merkel cell carcinoma treatment (AID 1296009); conditions: MCC and control cell lines, CellTiter-Glo viability, 72 h; at 44.8 µM (top of the series) unless noted; also: nearly all actives have a fitted effect of over 60% in size
How it was run: as §2

OV90 = test: Primary qHTS to identify gynecologic anti-cancer compounds using libraries of approved drugs and bioactive compounds (AID 1345084); conditions: Gynecologic cancer cell panel viability, ATPlite luminescence, 48 h; series mostly up to 57.5 µM; also: % is scaled to controls: 0 for no effect and ±100 for the full control effect; nearly all actives have a fitted effect of over 55% in size
How it was run: as §3

COc1cc(Cc2cnc(N)nc2N)c(C(C)C)cc1OC
inactive: max response (CRL-7250) -4.26% | outcome (HEK293) | max response (HaCat [1]) -0.359% | max response (KB-3-1) 4.42% | max response (NIH3T3) 3.87% | outcome (HEK293T [2]) | Potency (C33A) | Potency (CAOV3) | outcome (CASKI) | Potency (Es-2) | Potency (HeLa) | Potency (Hek293T [3]) | Potency (JEG-3)

C=CC(C)(O)C1CC2C3(C)CCCC(C)(C)C3C(O)C(O)C2(C)O1 (centres undefined)
inactive: max response (CRL-7250) -10.8% | max response (HEK293) 3.38% | outcome (HaCat [1]) | outcome (KB-3-1) | max response (NIH3T3) -13.6% | outcome (HACAT [4]) | Potency (C33A) | outcome (CASKI) | Potency (Es-2) | Potency (HeLa) | Potency (Hek293T [3]) | Potency (JEG-3) | Potency (OV90)

CC1(C)CC[C@]2(C(=O)O)CC[C@]3(C)C(=CCC4[C@@]5(C)C[C@@H](O)[C@H](O)[C@@](C)(CO)C5[C@H](O)C[C@]43C)[C@@H]2C1 (some centres undefined)
inactive: outcome (CRL-7250) | max response (HEK293) -6.35% | outcome (HaCat [1]) | outcome (KB-3-1) | max response (NIH3T3) 0.343% | outcome (HACAT [4]) inactive [at 17.4 µM] | Potency (C33A) | outcome (CASKI) | Potency (Es-2) | Potency (HeLa) | Potency (Hek293T [3]) | Potency (JEG-3) | Potency (OV90)

CC1CCC23COC(=O)C2=CC(O)CC3C1(C)CCc1ccoc1 (centres undefined)
inactive: max response (CRL-7250) 1.42% | outcome (HEK293) | max response (HaCat [1]) -3.63% | max response (KB-3-1) -2.5% | max response (NIH3T3) -7.2% | outcome (HEK293T [2]) | Potency (C33A) | Potency (CAOV3) | outcome (CASKI) | Potency (Es-2) | Potency (HeLa) | Potency (Hek293T [3]) | Potency (JEG-3) | Potency (OV90)

CC1=CCC(O)C2(C)CCC3C(C)C(=O)OC3C12 (centres undefined)
inactive: max response (CRL-7250) -3.96% | max response (HEK293) -18.2% | outcome (HaCat [1]) | max response (KB-3-1) -6.48% | max response (NIH3T3) -0.383% | outcome (HACAT [4]) | Potency (CAOV3) | outcome (CASKI) | Potency (Es-2) | Potency (HeLa) | Potency (Hek293T [3]) | Potency (JEG-3) | Potency (OV90)

O=C(OC[C@H]1O[C@H](O[C@]2(CO)O[C@H](CO)[C@@H](O)[C@@H]2O)[C@H](O)[C@@H](O)[C@@H]1O)c1ccc(O)cc1
inactive: max response (CRL-7250) -3.61% | max response (HEK293) 1.1% | outcome (HaCat [1]) | max response (KB-3-1) 0.316% | max response (NIH3T3) -10.5% | outcome (HACAT [4]) inactive [at 17.4 µM] | Potency (C33A) | outcome (CASKI) | Potency (Es-2) | Potency (HeLa) | Potency (Hek293T [3]) | Potency (JEG-3) | Potency (OV90)

O=C1NC(=O)/C(=C/c2cccc(C(F)(F)F)c2)S1
inactive: outcome (CRL-7250) | outcome (HEK293) | max response (HaCat [1]) 3.45% | max response (KB-3-1) -2.21% | max response (NIH3T3) 4.34% | outcome (HEK293T [2]) | Potency (C33A) | Potency (CAOV3) | outcome (CASKI) | Potency (Es-2) | Potency (HeLa) | Potency (Hek293T [3]) | Potency (JEG-3) | Potency (OV90)

COC(=O)/C=C/c1ccc(O[C@@H]2O[C@H](CO)[C@@H](O)[C@H](O)[C@H]2O)cc1
inactive: max response (CRL-7250) -1.55% | max response (HEK293) -5.47% | outcome (HaCat [1]) | max response (KB-3-1) 2.42% | outcome (NIH3T3) | outcome (HACAT [4]) | Potency (C33A) | outcome (CASKI) | Potency (Es-2) | Potency (HeLa) | Potency (Hek293T [3]) | Potency (JEG-3) | Potency (OV90)

COc1c(O[C@@H]2O[C@H](CO)[C@@H](O)[C@H](O)[C@H]2O)c(CCC(=O)O)cc2ccoc12
inactive: max response (CRL-7250) -9.14% | max response (HEK293) -0.3% | outcome (HaCat [1]) | max response (KB-3-1) 2.96% | max response (NIH3T3) 0.4% | outcome (HACAT [4]) | outcome (CASKI) | Potency (Es-2) | Potency (HeLa) | Potency (Hek293T [3]) | Potency (OV90)

O=C(OC[C@H]1O[C@H](O[C@H]2CO[C@H](CO)[C@@H](O)[C@@H]2O)[C@H](O)[C@@H](O)[C@H]1O)c1ccccc1
inactive: max response (CRL-7250) -5.33% | outcome (HEK293) | max response (HaCat [1]) -15.9% | max response (KB-3-1) -0.911% | max response (NIH3T3) 4.33% | outcome (HEK293T [2]) inactive [at 17.4 µM] | Potency (C33A) | Potency (CAOV3) | outcome (CASKI) | Potency (Es-2) | Potency (HeLa) | Potency (Hek293T [3]) | Potency (JEG-3) | Potency (OV90)

C=C1[C@H](OC(C)=O)[C@H]2[C@@H](OC(=O)c3ccccc3)[C@@H](C)C[C@]2(O)[C@@H](OC(C)=O)[C@H](C)/C=C/C(C)(C)C(=O)[C@H](OC(C)=O)[C@H]1OC(C)=O
inactive: max response (CRL-7250) 3.14% | max response (HEK293) -5.03% | outcome (HaCat [1]) | outcome (KB-3-1) | max response (NIH3T3) 3.53% | outcome (HACAT [4]) inactive [at 17.4 µM] | Potency (CAOV3) | Potency (Es-2) | Potency (HeLa) | Potency (Hek293T [3]) | Potency (JEG-3) | Potency (OV90)

CC(CCc1ccc(O)cc1)O[C@@H]1O[C@H](CO[C@@H]2OC(CO)[C@H](O)[C@H]2O)[C@@H](O)[C@H](O)[C@H]1O (some centres undefined)
inactive: max response (CRL-7250) -0.0719% | outcome (HEK293) | max response (HaCat [1]) -7.01% | outcome (KB-3-1) | max response (NIH3T3) -1.05% | outcome (HEK293T [2]) inactive [at 17.4 µM] | Potency (C33A) | Potency (CAOV3) | outcome (CASKI) | Potency (Es-2) | Potency (HeLa) | Potency (Hek293T [3]) | Potency (JEG-3) | Potency (OV90)

CC(=O)O[C@@H]1C(O)C[C@@]2(C)C(CC[C@@H](C)C23Cc2c(O)cc4c(c2O3)CNC4=O)C1(C)C (some centres undefined)
inactive: max response (CRL-7250) 0.238% | max response (HEK293) 1.81% | outcome (HaCat [1]) | max response (KB-3-1) -3.56% | max response (NIH3T3) -7.87% | outcome (HACAT [4]) inactive [at 17.4 µM] | Potency (C33A) | outcome (CASKI) | Potency (Es-2) | Potency (Hek293T [3]) | Potency (JEG-3) | Potency (OV90)
